High-throughput results deposited in PubChem by National Center for Advancing Translational Sciences (NCATS).
15-hLO-2 inh = 15-hLO-2 (ALOX15B) enzyme inhibition; purified 15hLO-2, xylenol orange hydroperoxide absorbance; Potency, µM (titrated, usually from 57.1 µM), actives largely listed as inhibitors; O15296; 110,000 tested, 0.56% active; also: nearly all actives have a fitted effect of over 60% in size
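Enzyme 50 nM, AA 45 uM, 25 mM Hepes pH 7.5 + 0.01% Triton X-100; cpd preinc 15 min RT, rxn 90 min RT; stop/detect with 200 uM XO + 300 uM Fe(II) in 50 mM H2SO4, 30 min; A573/A405.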
ALOX12 inhib = inhibitors of human 12-lipoxygenase (ALOX12). P18054. purified 12-hLO, xylenol orange hydroperoxide absorbance. Potency, µM (doses to about 57.1 µM), most hits filed as inhibitors. 150,000 tested, 0.12% active. AID 1452; also: nearly all actives have a fitted effect of over 55% in size
Target sequence (P18054 whole entry, looked up): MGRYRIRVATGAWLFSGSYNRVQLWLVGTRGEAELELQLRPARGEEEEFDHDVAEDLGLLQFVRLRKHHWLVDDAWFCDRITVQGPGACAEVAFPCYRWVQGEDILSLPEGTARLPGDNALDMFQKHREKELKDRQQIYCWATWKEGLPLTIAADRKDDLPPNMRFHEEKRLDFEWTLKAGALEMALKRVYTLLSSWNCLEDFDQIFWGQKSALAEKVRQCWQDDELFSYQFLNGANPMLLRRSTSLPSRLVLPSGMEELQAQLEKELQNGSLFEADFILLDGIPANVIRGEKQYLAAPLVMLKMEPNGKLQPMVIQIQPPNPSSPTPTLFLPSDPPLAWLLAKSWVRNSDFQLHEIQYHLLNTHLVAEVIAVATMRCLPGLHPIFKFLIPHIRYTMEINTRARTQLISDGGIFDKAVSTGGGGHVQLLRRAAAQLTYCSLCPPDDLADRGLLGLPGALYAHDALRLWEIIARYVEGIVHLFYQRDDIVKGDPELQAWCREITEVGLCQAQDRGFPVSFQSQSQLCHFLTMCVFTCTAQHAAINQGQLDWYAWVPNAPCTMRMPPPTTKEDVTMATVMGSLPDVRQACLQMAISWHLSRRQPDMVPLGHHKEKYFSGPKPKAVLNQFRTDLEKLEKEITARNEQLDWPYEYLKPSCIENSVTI
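150 nM 12hLO, 25 mM Hepes pH 7.0 + 0.01% Triton X-100; cpd preinc 15 min RT; 40 uM arachidonic acid, 30 min RT; Fe-XO 30 min; A573/A405 ratio as read-out.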
PNC inhibitor = blocks assembly of the perinucleolar compartment | 140,000 tested, 3.1% active | activity change (PNC), negative = inhibition, % at 10 µM | AID 2417 | PC3M PTB-GFP, PNC prevalence imaging, 16 h; hits give low values;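 active = readout at or below -70, meaning at least 70% loss of cells showing the perinucleolar compartment, a nuclear body marking cancer cells; inconclusive = readout between -30 and a set limit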
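PC3M cells stably expressing PTB-GFP, 750–1000 cells/well, treated 16 h at 37 °C with compound (23 nl of library stock), in duplicate. After paraformaldehyde fixation and Hoechst stain, imaged at 20x; PNC prevalence scored by image analysis.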
Of the large screens only hits and unclear results are named; the others gave an inactive call. The list is not random: actives were taken first. Their share in the collection is about 3.1%. Unless noted, calls follow the shape of the dose curve; as a rule, active = well fitted curve in the direction sought with a large enough effect; inconclusive = small, poorly fitted or top-dose-only effect, or another doubt; inactive = no such curve, though single readings can be large; an effect the other way counts as inactive or inconclusive.

O=C(c1cccc(F)c1)N1CCC[C@@]2(CCN(c3ccccn3)C2)C1	none (no result: PNC inhibitor)
O=[N+]([O-])c1cccc2c[nH]nc12	none (no result: PNC inhibitor)
CN1C2CCC1CC(OC(=O)c1c[nH]c3ccccc13)C2 (centres undefined)	PNC inhibitor -89.0
CC(C)c1c(O)nc(SCCN(C)C)[nH]c1=O	PNC inhibitor -86.9
Cc1nn(-c2ccccc2)c(C)c1/C=N/NC(=O)c1cc(-c2ccccc2)n[nH]1	PNC inhibitor -87.4
CC(=O)c1c(C)[nH]c(C(=O)OCC(=O)Nc2ncc(Cl)c(C)c2Cl)c1C	PNC inhibitor -100
COc1ccc2ccccc2c1/C=N/NC(=O)c1cccc(Br)c1	none (no result: 15-hLO-2 inh)
CCCCCC1CC(CC(C)C(=O)Nc2nncs2)C(=O)O1 (centres undefined)	none (no result: 15-hLO-2 inh)
O=C(C1CC(=O)N(C2CCCC2)C1)N1CCN(c2ccccc2F)CC1 (centres undefined)	none
S=C(NCCN1CCOCC1)N/N=C/c1ccccc1	none
CNc1cc(OC)c(C(=O)N[C@@H]2CCN(Cc3ccccc3)[C@H]2C)cc1Cl	none (no result: PNC inhibitor)
CCN(CC)CCCNC(=O)c1ccc(Cc2nc3ccccc3[nH]2)cc1	none (no result: 15-hLO-2 inh, PNC inhibitor)
O=C(N/C(=C\c1ccco1)C(=O)N1CCCC1)c1cccs1	PNC inhibitor inconclusive
COc1ccc(-c2[nH]ncc2-c2csc(C)n2)c(O)c1	PNC inhibitor -91 (no result: 15-hLO-2 inh)
C[C@@H]1C[C@@H]([C@@H](C)CC2CC(=O)NC(=O)C2)C(=O)[C@@H](C)C1	none (no result: PNC inhibitor)
COc1ccc(-c2nnc(SCc3ccccc3)n2N)cc1	PNC inhibitor -107.9
COc1cccc(Cn2c(=O)c(-c3cccs3)nc3cnc(Nc4cccc(OC)c4)nc32)c1	none (no result: PNC inhibitor)
Cc1cnc(C)c(N2CCC(C(=O)NCc3cccs3)CC2)n1	PNC inhibitor -127
COc1ccc(NC(=O)N2CCCC3(CCN(C(=O)c4csnn4)CC3)C2)cc1	none (no result: PNC inhibitor)
COC(=O)N1CCC2(CCN(C(=O)NC(C)C)CC2)CC1	none (no result: PNC inhibitor)
CCCn1c(C)nc2c(NCCCCN3CCCC3)nc(C)nc21	none (no result: PNC inhibitor)
CC(=O)N(Cc1ccccc1)c1ccc(C(=O)O)cc1	PNC inhibitor -85.0
O=C(N/N=C/c1ccc(Cl)cc1Cl)c1n[nH]c2c1CCCC2	PNC inhibitor -84 (no result: 15-hLO-2 inh)
CSCCC(NC(=O)c1cc(C)oc1C)C(=O)O (centres undefined)	none
CN1/C(=C\C=[N+](C)c2ccccc2)C(C)(C)c2ccccc21	none
CCC(C)(C)C(=O)O[C@@H]1C[C@H](C)C=C2C=C[C@H](C)[C@@H](CC[C@H]3C[C@@H](O)CC(=O)O3)[C@H]21	none (no result: PNC inhibitor)
O=C(N/N=C/c1ccc(N2CCOCC2)o1)c1ccccc1[N+](=O)[O-]	none (no result: 15-hLO-2 inh)
COc1cc(COc2cc(N)c(Cl)cc2C(=O)CCC2CCN(CCNS(C)(=O)=O)CC2)cc(OC)c1	none (no result: PNC inhibitor)
CC1=NN(C(=O)c2ccc(Cn3nc(C)cc3C)o2)C(O)(C(F)(F)F)C1 (centres undefined)	none
CN(C)CC(=O)N1c2ccccc2CCc2ccc(NC(=O)c3ccc(N)cc3)cc21	PNC inhibitor -85.3
COc1ccc2[nH]cc(CCNc3cc(-c4ccoc4)ncn3)c2c1	none (no result: PNC inhibitor)
CC(C)(CN)SCc1ccccc1	none (no result: PNC inhibitor)
CCCCCCc1cc2cc(-c3nnc(-c4ccccc4OC)o3)c(=O)oc2cc1O	15-hLO-2 inh inconclusive
CCOC(=O)c1c(-c2ccc(-c3ccccc3)cc2)csc1NC(=O)C1C2CCC(O2)C1C(=O)O (centres undefined)	15-hLO-2 inh 20µM
CO[C@]1(NC(=O)C2SC(=C(C(N)=O)C(=O)O)S2)C(=O)N2C(C(=O)O)=C(CSc3nnnn3C)CS[C@H]21 (some centres undefined)	none (no result: PNC inhibitor)
CCOC(=O)c1c(C)n(C)c2ccc(OC)c(NC(=O)c3cccs3)c12	PNC inhibitor inconclusive
c1ccc(C(c2ccccc2)N2CCCC3(CCNCC3)C2)cc1	none (no result: PNC inhibitor)
O=C(O)c1ccccc1Cl	none (no result: PNC inhibitor)
CCn1c(O)c(N=NC(=O)CNC(=O)/C=C/c2ccco2)c2ccccc21	PNC inhibitor -92
O=S(=O)(c1ccccc1)c1ccccc1/C=N\O	PNC inhibitor -96
O=C(NC1CCCC1)c1ccc(Br)o1	PNC inhibitor -85.0
O=C(O)c1cc(Cl)cc(Cl)c1	none (no result: PNC inhibitor)
Cc1c(Cl)cnc(NC(=O)COC(=O)c2nn(C)c(=O)c3ccccc23)c1Cl	none (no result: 15-hLO-2 inh)
CCOC(=O)c1c(C)nc2sc3c(c2c1-c1ccc(OC)cc1)NC(c1ccccc1)NC3=O (centres undefined)	PNC inhibitor -83
Cc1ccccc1S(=O)(=O)O[C@@H]1NS(=O)(=O)c2ccccc21	none (no result: PNC inhibitor)
CC(C)=CC(=O)OCC(=O)Nc1ncc(Cl)c(C)c1Cl	none
O=C(c1ccncc1)N1CCC2(CCCN(c3ccccn3)C2)CC1	none (no result: PNC inhibitor)
CC(C)N1CC=C2C(C#N)=C(N)C(C#N)(C#N)C(c3ccccc3)C2C1 (centres undefined)	PNC inhibitor -107
O=C(CSc1nc2ccccc2n1S(=O)(=O)c1cccc([N+](=O)[O-])c1)NCCc1ccccc1	PNC inhibitor -113.4 (no result: 15-hLO-2 inh)
c1ccc2c(CSCc3cccc4ccccc34)cccc2c1	none (no result: PNC inhibitor)
Cn1c(SCC(=O)Nc2cc(C(C)(C)C)nn2-c2ccccc2)nc2ccccc21	none (no result: 15-hLO-2 inh)
CCOC(=O)c1c(N)nn(C(=O)C(C)(C)C)c1-c1ccccc1	none
Cc1ccccc1N1C(=O)c2cccc3c(N(C)CCO)ccc(c23)C1=O	PNC inhibitor -80.3
N#Cc1cccc(NC(=O)N2CCCC3(CCN(C(=O)c4cnccn4)CC3)C2)c1	none (no result: PNC inhibitor)
COc1cc(C2C3CN(C)CC=C3C(C#N)=C(N)C2(C#N)C#N)ccc1OC(C)C (centres undefined)	PNC inhibitor inconclusive
O=C(c1cccc(F)c1)N1CCC2(CC1)CCN(c1ccccn1)CC2	none (no result: PNC inhibitor)
COc1ccc(Oc2ncc3ncc(=O)n(C[C@H]4CCCO4)c3n2)cc1	none (no result: PNC inhibitor)
CCOC(=O)c1c(C)nc2sc3c(=O)n(-c4ccc(OC)cc4)nnc3c2c1-c1ccc(OC)cc1	PNC inhibitor -106
CCOC(=O)c1c(NC(=O)CSc2nnc(CNc3ccc(F)cc3)o2)sc(C)c1C	none
CCOC(=O)c1c(C)n(C)c2ccc(OC)c(NC(=O)CN3CCSCC3)c12	PNC inhibitor -104.9
c1csc(CNc2ccnc(-c3ccoc3)n2)c1	none (no result: ALOX12 inhib, PNC inhibitor)
CN(C)c1ccc(C2N([C@H](C#N)c3ccc(N(C)C)cc3)CCCN2[C@@H](C#N)c2ccc(N(C)C)cc2)cc1 (some centres undefined)	none (no result: PNC inhibitor)
Cc1cccc(CNc2cc(-c3ccoc3)ncn2)c1	none (no result: PNC inhibitor)
C[C@@]12CCC(=O)C=C1CC[C@@H]1[C@@H]2[C@H](O)C[C@]2(C)[C@@H]1CC[C@]2(O)C(=O)COC(=O)CCC(=O)O	none (no result: PNC inhibitor)
CCCCC/C=C\C/C=C\C/C=C\C=C\C1CCCC(=O)O1 (centres undefined)	none (no result: 15-hLO-2 inh, PNC inhibitor)
O=C(COc1ccc2ccccc2c1Br)NNC(=O)Nc1ccccc1	15-hLO-2 inh inconclusive
